# Target: PEG-3 (UniProt Q6IN02)
# Experiment: Peg3 promoter luciferase inhibitors, potency, dose response, cell-based, HeLa, CREF/GAPDH counter-screen panel (AID 624167)
# Conditions: CREF/GAPDH counter-screens; HeLa PEG-Prom luciferase reporter, overnight, run 1, dose range 1, at 100 µM (top of the series) unless noted
# Chain of PEG-3 (Q6IN02 whole entry, looked up): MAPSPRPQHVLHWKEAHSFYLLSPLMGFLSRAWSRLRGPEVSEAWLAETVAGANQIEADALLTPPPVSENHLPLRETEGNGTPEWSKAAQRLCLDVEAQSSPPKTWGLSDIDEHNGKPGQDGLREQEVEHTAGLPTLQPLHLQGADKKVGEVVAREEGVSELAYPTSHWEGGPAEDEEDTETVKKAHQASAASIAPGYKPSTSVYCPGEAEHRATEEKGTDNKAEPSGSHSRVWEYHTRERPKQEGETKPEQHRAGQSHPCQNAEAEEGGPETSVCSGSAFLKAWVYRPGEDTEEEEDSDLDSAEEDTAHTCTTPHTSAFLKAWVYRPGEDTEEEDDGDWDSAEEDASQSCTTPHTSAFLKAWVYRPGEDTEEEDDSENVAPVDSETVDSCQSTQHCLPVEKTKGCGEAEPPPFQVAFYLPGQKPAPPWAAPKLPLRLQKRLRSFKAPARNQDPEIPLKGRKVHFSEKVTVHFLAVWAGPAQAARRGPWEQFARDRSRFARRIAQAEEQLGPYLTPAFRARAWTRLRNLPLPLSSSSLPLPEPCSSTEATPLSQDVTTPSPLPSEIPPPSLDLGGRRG
row,Compound,inhibition [%]
1,CC(C)Cc1ccc(C(C)C(N)=NCCc2ccccc2)cc1 (stereo not drawn),97.4
2,CCCCCCN1C=C/C(=C\C=C(C#N)C#N)c2ccccc21,54.3
3,Cc1ccc(-n2c(N)c(C(=O)Nc3c(C)n(C)n(-c4ccccc4)c3=O)c3nc4ccccc4nc32)cc1,52.5
4,S=C(NN=C(c1ccccc1)c1ccccn1)N(Cc1ccccn1)Cc1ccccn1,102
5,CCCn1nc(C(=O)Nc2nc(-c3ccccn3)cs2)c2ccccc2c1=O,84.7
6,Cc1cc(C)c(C)c(S(=O)(=O)N2CCN(C(=O)c3cc(=O)[nH]c4ccccc34)CC2)c1C,82.1
7,Oc1[nH]c2ccc(Br)cc2c1N=NC(=S)N1CCOCC1,102
8,COc1cc(Nc2c3ccccc3nc3ccccc23)cc(OC)c1OC,102
9,Cc1cc(/C=N/Nc2ncnc(N)c2[N+](=O)[O-])c(C)n1-c1ccccc1,93.6
10,COc1cccc(/C=N/NC(=O)c2ccc(-c3ccccc3)cc2)c1O,81
11,O=C(NNC(=O)c1cccnc1SCc1cccc([N+](=O)[O-])c1)c1ccccn1,65.1
12,CN(C)c1ccc(/C=C/c2ccc3ccccc3n2)cc1,96.6
13,CCCS(=O)(=O)c1cnc(C2COc3ccccc3O2)nc1N (stereo not drawn),96.2
14,O=C(CN1C(=O)c2ccccc2S1(=O)=O)c1ccc2c(c1)OCCO2,102
15,CCn1nc(C)cc1-c1nnc(Sc2ncc([N+](=O)[O-])s2)n1C,102
16,O=C(Nc1ccc(Cc2ccncc2)cc1)c1ccc([N+](=O)[O-])o1,99.1
17,Cc1oc(-c2ccc3c(c2)OCCO3)cc1C(=O)O,101
18,CC(=O)c1sc2c(c1OC(=O)c1ccc(Cl)cc1Cl)c(=O)n(-c1ccccc1)c(=S)n2-c1ccccc1,82.6

# — PubChem BioAssay
